Bioassay records as filed in PubChem BioAssay.
LmPK inhibitor – qHTS Assay for Inhibitors of Leishmania Mexicana Pyruvate Kinase (LmPK). AID 1721, 2009. 0.37% of 290,000 active. Potency, µM (titrated, usually from 57.5 µM), without a hit: top-dose activity change, negative = inhibition, actives largely listed as inhibitors. purified LmPK, Kinase-Glo ATP luminescence, 1 h; note: potency is the fitted concentration of half-maximal effect; % is set by controls: 0 for no effect and ±100 for the full control effect
Target sequence (Q27686 whole entry, looked up): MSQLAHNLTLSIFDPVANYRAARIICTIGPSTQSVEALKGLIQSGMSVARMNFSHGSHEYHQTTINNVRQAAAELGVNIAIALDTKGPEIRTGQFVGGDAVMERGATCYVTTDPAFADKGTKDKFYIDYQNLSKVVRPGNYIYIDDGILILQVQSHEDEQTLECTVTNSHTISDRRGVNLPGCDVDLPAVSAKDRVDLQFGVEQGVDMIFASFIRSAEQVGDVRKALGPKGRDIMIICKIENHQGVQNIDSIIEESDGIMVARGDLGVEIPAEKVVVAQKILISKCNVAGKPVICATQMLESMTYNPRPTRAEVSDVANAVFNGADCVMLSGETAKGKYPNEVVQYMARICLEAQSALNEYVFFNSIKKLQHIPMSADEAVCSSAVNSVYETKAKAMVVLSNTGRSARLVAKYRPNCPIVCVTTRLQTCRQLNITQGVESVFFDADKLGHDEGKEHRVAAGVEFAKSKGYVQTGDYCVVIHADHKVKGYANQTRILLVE
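Kinase-Glo luminescence read after 1 h RT reaction of 0.1 nM LmPK with 0.5 mM PEP and 0.1 mM ADP. Activity scaled between uninhibited and enzyme-free controls.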
Cycloheximide cs – Cycloheximide Counterscreen for Small Molecule Inhibitors of Shiga Toxin; cell reporter, cycloheximide protein synthesis inhibition counterscreen; AID 2314, 2010; max response, %; 12% of 300,000 active; in the data active = max response mostly above about 13%, no sharp cut-off; inactive = mostly below about 14%; note: read at 38.3 µM for the half of the compounds with a filed dose; 0% is about no effect
Pf growth 96h – Primary qHTS for delayed death inhibitors of the malarial parasite plastid, 96 hour incubation; P. falciparum luciferase reporter growth, 96 h; Potency, µM (titrated, usually from 28.7 µM), without a hit: top-dose activity change, negative = inhibition, most hits filed as inhibitors; 6.9% of 320,000 active; note: potency is the fitted concentration of half-maximal effect; % is set by controls: 0 for no effect and ±100 for the full control effect
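Luminescence readout: decreased luciferase signal marks inhibited growth of reporter-expressing P. falciparum in infected red cells (2% hematocrit, 0.05% parasitemia final), exposed to compound two generations (96 h, 37 C, 5% CO2).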
Pf growth 48h – Primary qHTS for delayed death inhibitors of the malarial parasite plastid, 48 hour incubation; P. falciparum luciferase growth in erythrocytes, 48 h; Potency, µM (doses to about 28.7 µM), for the others: top-dose activity change, negative = inhibition, usual class: inhibitors; 5.9% of 310,000 active; note: potency is the fitted concentration of half-maximal effect; % is set by controls: 0 for no effect and ±100 for the full control effect
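Here the parasites carry a stable luciferase gene and grow inside erythrocytes in Albumax-based RPMI medium with compound for one erythrocytic cycle. Activity is scored as loss of luminescent signal.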
Shiga inhibitor – A qHTS for Small Molecule Inhibitors of Shiga Toxin | inhibition, % at 38.7 µM | 9.2% of 290,000 active | Vero cells, Shiga toxin protein synthesis inhibition reporter | AID 2315, 2010; in the data active = inhibition mostly above about 28%, no sharp cut-off; inactive = mostly below about 43%; note: 0% is about no effect
The depositor's hits bear a star; ? = inconclusive; . = no result shown. Most compounds without a hit are left out; they make up all but 22% or so of the library. Unless noted, calls come from the whole dose curve; as a rule, active = well fitted inhibition curve with a large enough effect; inconclusive = small, poorly fitted or top-dose-only effect, or another doubt; inactive = no such curve, though single readings can be large or run the other way.

SMILES	LmPK inhibitor	Cycloheximide cs	Pf growth 96h	Pf growth 48h	Shiga inhibitor
CCCCc1ccc(NC(=O)CSc2nc(=O)n3cc(C)ccc3n2)cc1	.	.	-18%	?	.
Cn1cccc1/C=N/NC(=O)C12CC3CC(CC(C3)C1)C2	1%	-1	13%	-4%	25
CCOC(=O)N1CCN(C(=O)c2cc(COc3cccc(C(F)(F)F)c3)on2)CC1	5%	46*	9%	?	60*
Cc1ccc(C)c(NC(=O)C2CCCN2/C=C/C(=O)C(F)(F)F)c1 (centres undefined)	0%	1	69%	16%	-14
CCC1=C([N+](=O)[O-])C(c2ccc3c(c2)OCO3)NC(=O)N1 (centres undefined)	0%	-3	-6%	18%	.
Cc1cc(OCC(=O)OCC(=O)N2CC(C)CC(C)C2)ccc1Cl (centres undefined)	.	.	-26%	?	.
CN(c1cccc(NC(=O)COc2ccccc2)c1)S(C)(=O)=O	1%	43*	15%	127%	75*
COc1ccc(N2CC(C(=O)N[C@@H](C)C(=O)NCc3ccccc3OC)CC2=O)cc1 (some centres undefined)	-11%	6	-18%	13%	-12
COc1ccccc1CNC(=O)c1cc(C2CC2)nc2c1cnn2C(C)C	.	.	0.74µM*	0.93µM*	.
CC(=O)Nc1ccc(N=NN2CCOCC2)cc1	-1%	46*	39%	17%	73*
N#CCn1cnc2sc(-c3ccccc3)cc2c1=O	1%	27*	0%	16%	58
COc1ccc2oc(C(=O)N(C)CCOc3ccccc3)c(C)c2c1	-11%	38*	42%	52%	83*
CCOC(=O)C(CC)n1cnc2c(nnn2-c2cccc(OC)c2)c1=O (centres undefined)	3%	17*	2%	10%	18
Cc1[nH]n2c(=O)c3c(nc2c1-c1ccccc1)CCCC3	-4%	-3	-13%	?	26
CC(=O)Nc1sc2c(c1C(N)=O)CCC2	-5%	-3	21%	-22%	-6
O=C(Nc1sc2c(c1C(=O)O)CCCC2)c1cccs1	-14%	27*	315%	39%	127*
Cc1ccc(-c2cc3ccccc3nc2N2CCCC2)cc1	4%	-4	3%	?	-24
Cc1ccc(C(=O)Oc2ccc(/C=N/NC(N)=O)cc2)cc1	2%	19	1%	9%	3
CCOc1ccc2nc(N3CCC(C(=O)Nc4ccc(Br)cc4F)CC3)sc2c1	.	35*	.	.	173*
CC(C)(C)c1ccc(C2C(C(=O)c3ccco3)=C(O)C(=O)N2CC2CCCO2)cc1 (centres undefined)	1%	-3	16%	14%	-8
C/C(=N\NC(=O)C1COc2ccccc2O1)c1cc2ccccc2o1 (centres undefined)	1%	7	?	-6%	7
Cc1cc(OCC(=O)Nc2ncn[nH]2)ccc1Cl	.	.	1.9µM*	88%	.
CCn1c(CSc2ncccn2)nnc1SCC(=O)N1CCc2ccccc21	1%	-2	4.7µM*	?	-3
O=C(NNC(=O)c1ccc[nH]1)c1cccc(C(F)(F)F)c1	-3%	-2	0%	?	8
Cc1cc(N)ccc1NC(=O)CN1CCCC1	-3%	11	?	32%	-3
SMILES	LmPK inhibitor	Cycloheximide cs	Pf growth 96h	Pf growth 48h	Shiga inhibitor
Cc1ccc(C(C(=O)NCC2CCCO2)N(C(=O)c2snc(C(N)=O)c2N)c2ccc3c(c2)OCCO3)cc1 (centres undefined)	4%	-3	-4%	10µM*	-4
NS(=O)(=O)c1cc(C(=O)N=Nc2c(O)[nH]c3ccccc23)ccc1Cl	-4%	7	1.5µM*	10µM*	12
C(=C\c1nnc(-c2cccs2)o1)/c1ccccc1	-13%	63*	336%	246%	71*
CCCOc1ccc(/C=N/O)cc1	-2%	11	0%	35%	33
O=C(CSc1nnc(-c2cccnc2)n1-c1ccccc1)Nc1ccccn1	5%	-1	10µM*	16%	25
CC1Nc2ncnc(N3CCc4ccccc4C3)c2N(Cc2ccc(Cl)cc2)C1=O (centres undefined)	.	.	5.2µM*	13µM*	.
O=c1cc(-c2ccccc2)cc(-c2ccccc2)n1CCCO	.	.	?	9.3µM*	.
CN(c1ccccc1)c1nc(N)c([N+](=O)[O-])c(N2CCCCC2)n1	5%	32*	18%	5%	61*
COc1ccc(C2CC(c3cccs3)=Nc3ccccc3S2)cc1 (centres undefined)	2%	61*	?	11%	83*
CCCCCCC(C)n1[nH]c(=O)cc1N (centres undefined)	2%	-2	36%	29%	-7
Fc1ccccc1/C=N/n1c(C2CCCCC2)n[nH]c1=S	-13%	2	15%	1%	-8
Cc1nn(C)c(C(=O)Nc2ccn(C34CC5CC(CC(C5)C3)C4)n2)c1[N+](=O)[O-]	2%	-2	?	?	-1
CCCOc1ccc(CCC(=O)N/N=C/c2ccc([N+](=O)[O-])o2)cc1	7%	3	12µM*	?	32
CC(=O)Nc1cc(-c2nn(C)c(=O)c3ccccc23)ccc1N1CCCCC1	0%	-2	.	10%	4
O=C(N/N=C/c1ccc2c(c1)OCO2)C(=O)Nc1cccc(Cl)c1	-7%	16*	-12%	24%	65*
COc1ccc(C)c(NC(=O)NCCc2cnc[nH]2)c1	-15%	2	?	22%	-4
CCOc1cc(N2CCOCC2)c(OCC)cc1NC(=O)c1ccc(OCc2c(C)noc2C)c(OC)c1	1%	-2	?	?	-9
O=C(CSc1nnc(CNC(=O)c2cccs2)o1)Nc1ccc(F)cc1F	-8%	1	-19%	14%	-11
Cc1c(C(=O)OCC2CCCO2)[nH]c2c1C(=O)CC(c1ccco1)C2 (centres undefined)	4%	7	.	?	17
Cc1ccc(S(=O)(=O)N2CCN(CC(=O)NC(=O)NCc3ccccc3)CC2)cc1C	1%	5	?	.	16
Clc1ccc(-c2csc(N3CCSCC3)n2)cc1	0%	35*	7%	87%	114*
NC(=O)c1cccc(-c2cc(Nc3ccc(OC(F)(F)F)cc3)ncn2)c1	5%	13*	15µM*	13µM*	26
CCn1cc(/C=N\NC(=O)C2(C)CC2(Cl)Cl)c(C)n1 (centres undefined)	2%	9	-13%	16%	9
O=C(Cc1ccsc1)Nc1ccc(S(=O)(=O)C(F)F)cc1	0%	23*	26%	14%	49*
CCOC(=O)c1c(NC(=O)CSc2nnc3c(Cl)cc(Cl)cn23)sc2c1CCC2	3%	-2	-30%	2%	-2
